From PubChem BioAssay (NCATS)
Results filed as inconclusive are left out. Entries that show only a call come without a potency. Calls of active or inactive are those of the source. Calls come from the whole dose curve; as a rule, active = well fitted curve in the direction sought with a large enough effect; inconclusive = small, poorly fitted or top-dose-only effect, or another doubt; inactive = no such curve, though single readings can be large; an effect the other way counts as inactive or inconclusive.

How the values were obtained:
[1] = target: Aldehyde dehydrogenase, mitochondrial (Homo sapiens) (UniProt P05091); experiment: qHTS for Inhibitors of the Aldehyde Dehydrogenase Family (ALDH2) Primary screen (AID 2061308); details: ALDH2 enzyme inhibition qHTS, 1536-well; series mostly up to 56 µM; note: nearly all actives have a fitted effect of over 55% in size
[2] = target: Retinaldehyde dehydrogenase 3 (Homo sapiens) (UniProt P47895); experiment: qHTS for Inhibitors of the Aldehyde Dehydrogenase Family (ALDH1A3) Primary screen (AID 2061315); details: ALDH inhibition qHTS; series mostly up to 56 µM

Row | Compound | Potency [1] | Potency [2]
1 | O=S(=O)(Nc1nccs1)c1ccc(NCc2ccccc2O)cc1 | inactive | inactive
2 | Cc1nc(NC2CCCCC2)c2nc(-c3ccccc3)n(CCCN3CCOCC3)c2n1 | inactive | inactive
3 | COc1ccc(-n2ncc3c2CCCC3NC(=O)c2ccc3ncccc3c2)cc1 (centres undefined) | inactive | inactive
4 | Cc1ccc(S(=O)(=O)N2CCN(c3nc(-c4ccco4)nc4ccccc34)CC2)cc1 | inactive | inactive
5 | COc1ccc(C(=O)Nc2nnc(-c3ccco3)o2)cc1 | inactive | inactive
6 | Cn1cnc(S(=O)(=O)Nc2cnccc2C(=O)Nc2nc(-c3ccccc3)cs2)c1 | inactive | inactive
7 | O=C(OCC#CCSc1nnc(-c2cccc3ccccc23)o1)c1csc2ccccc12 | inactive | inactive
8 | S=C(NCCCc1cnc[nH]1)NCCCN(Cc1ccc(Cl)c(Cl)c1)c1ccc(Br)cn1 | inactive | inactive
9 | O=C1CCCC2=C1C(c1[nH]ncc1Cl)NC(=NCc1cccs1)N2 (centres undefined) | inactive | inactive
10 | O=C(OCC#CCSc1nnc(-c2cccc3ccccc23)o1)c1cc2ccccc2o1 | inactive | inactive
11 | CC(C)(C)c1ccccc1Nc1nc(C#N)nc(NC2CCCC2)n1 | inactive | inactive
12 | CCOC(=O)c1cccc(NS(=O)(=O)c2ccc(NC(=O)Cc3ccc(Cl)c(Cl)c3)cc2)c1 | inactive | inactive
13 | O=C(Nc1cccc(C(F)(F)F)c1)Nc1nnc(-c2ccncc2)s1 | inactive | inactive
14 | C[C@@H]1O[C@@H](O[C@@H]2[C@@H](O)[C@H](O[C@H]3CC[C@@]4(C)C(CC[C@]5(C)C4CC=C4[C@@H]6CC(C)(C)CC[C@]6(C(=O)O[C@@H]6O[C@H](CO)[C@@H](O)[C@H](O)[C@H]6O)CC[C@]45C)C3(C)C)O[C@H](C(=O)O)[C@H]2O)[C@H](O)[C@H](O)[C@H]1O (some centres undefined) | inactive | inactive
15 | C=C1[C@H]2CC[C@H](C(=O)O)[C@@]23CC[C@H](C3)C1(C)C | inactive | inactive
16 | O=C(OCC#CCSc1nnc(-c2cccc3ccccc23)o1)C1CCC1 | inactive | inactive
17 | CC1(C)CC(=O)C2=C(C1)NC(Nc1nc3ccccc3o1)=NC21CCCC1 | inactive | inactive
18 | O=S(=O)(c1ccc2c(c1)OCCO2)N1CCN(S(=O)(=O)c2ccc3nc(Cl)c(Cl)nc3c2)CC1 | inactive | inactive
19 | COc1ccc(-c2nnc3n2N=C(c2ccc(OC)c(OC)c2)CS3)cc1 | inactive | inactive
20 | CCOc1ccc(CCNC(=O)c2cc3ccccc3o2)cc1OCC | inactive | inactive
21 | COc1ccccc1C1N=C(Nc2nc3ccccc3o2)NC2=C1C(=O)CCC2 (centres undefined) | inactive | inactive

Row | Compound | Potency [1] | Potency [2]
22 | O=S1(=O)N=C(Oc2cccc(Br)c2)c2ccccc21 | inactive | inactive
23 | Cc1cc(C)c(S(=O)(=O)Nc2cccc3cccnc23)c(C)c1 | inactive | inactive
24 | c1ccc(CN(Cc2ccccc2)Cc2nnc(-c3cc4ccccc4[nH]3)o2)cc1 | inactive | inactive
25 | COC(=O)c1ccc(NC(=O)c2cc(-c3ccc(C)c(C)c3)nc3ccccc23)cc1 | inactive | inactive
26 | Cc1cc(C)nc(NC(=S)N2CCN(c3cc(C(F)(F)F)nc4ccccc34)CC2)c1 | inactive | inactive
27 | CCn1cnc2c(NCCc3cccnc3)nc(C#N)nc21 | inactive | inactive
28 | Cc1cc(C)n2ncc(C(=O)NCc3ccccc3)c2n1 | inactive | inactive
29 | CC(C)(C)N[S+](=O)([O-])c1cccc(-c2nnc(SCc3ccc(C(=O)O)cc3)n2-c2ccc(F)cc2)c1 | inactive | inactive
30 | O=[N+]([O-])c1cccc(CSc2nc3ncc(Br)cc3[nH]2)c1 | inactive | inactive
31 | Cc1ccc2nsnc2c1S(=O)(=O)Nc1cccc2cccnc12 | inactive | inactive
32 | CCC(C)/C=C(C)/C=C/C1=CC2=CC(=O)C(C)(O)C(OC(C)=O)C2CO1 (centres undefined) | inactive | inactive
33 | Cc1cc(NC(=O)Nc2cccc(-c3ccncc3)n2)ccc1Br | inactive | inactive
34 | CC(=O)O[C@@H]1CC(C)=C2[C@H]1[C@H](C)CC[C@H]2/C=C(\C)C(=O)O | inactive | inactive
35 | COc1ccc(CSc2nc3ncc(Br)cc3[nH]2)cc1F | inactive | inactive
36 | N#Cc1c(-c2cccc(C(F)(F)F)c2)no[n+]1[O-] | inactive | inactive
37 | CCOc1cccc(-c2cc(-c3n[nH]c(=O)n3CC)c3ccccc3n2)c1 | inactive | inactive
38 | N#Cc1ccc(OC2=NS(=O)(=O)c3ccccc32)cc1 | inactive | inactive
39 | Cc1noc(C)c1-c1ccc2ncnc(NCC3CCCCN3C)c2c1 (centres undefined) | inactive | inactive
40 | O=C(Nc1ccc(Cl)c(Cl)c1)Nc1nnc(-c2ccc(F)cc2)s1 | inactive | inactive
41 | Cc1cnc(-c2ccccc2C(C)C)nc1NCC1CCN(C)CC1 | inactive | inactive
42 | COc1cccc(NC(=S)N2CCN(c3ccc(Cl)cc3Cl)CC2)n1 | inactive | inactive

Row | Compound | Potency [1] | Potency [2]
43 | COc1ccc(CCNC(=O)Cn2nc(-c3ccc(C)cc3)ccc2=O)cc1OC | inactive | inactive
44 | Cc1ccc(S(=O)(=O)Nc2cnccc2C(=O)Nc2nc(-c3ccc(-c4ccccc4)cc3)cs2)cc1 | inactive | inactive
45 | Cc1cc(C)nc(NC(=S)N2CCN(c3ccc(N4CCCC4)nn3)CC2)c1 | inactive | inactive
46 | O=C(Nc1ccc(F)c(C(F)(F)F)c1)Nc1nnc(-c2ccncc2)o1 | inactive | inactive
47 | COc1cccc(C2c3c(ncn(-c4cccc(F)c4)c3=N)Oc3ccc4ccccc4c32)c1 (centres undefined) | inactive | inactive
48 | O=C1CCCC2=C1C(c1[nH]ncc1Cl)N=C(Nc1nc3cccc(Cl)c3o1)N2 (centres undefined) | inactive | inactive
49 | O=C(NC1CCCc2c1cnn2-c1ccc(F)cc1F)c1ccccc1 (centres undefined) | inactive | inactive
50 | CN(C)[S+](=O)([O-])c1ccc(-c2ccc(=O)n(CC(=O)NCCc3ccccc3)n2)cc1 | inactive | inactive
51 | C[C@@H]1C[C@@H](O)[C@@]23CO[C@@H](O)[C@@H]2CCC[C@@H]3[C@@]12C[C@@H](c1ccoc1)OC2=O | inactive | inactive
52 | NC(=O)C1CCN(c2nc(-c3ccc(N)cc3)cs2)CC1 | inactive | inactive
53 | Cc1cc2c(s1)c1cnn(Cc3cc(F)ccc3C)c(=O)c1n2C | inactive | inactive
54 | O=[N+]([O-])c1ccc([S+](=O)([O-])N2CCN([S+](=O)([O-])c3ccc4c(c3)OCCO4)CC2)c([N+](=O)[O-])c1 | inactive | inactive
55 | N#Cc1cc(NC(=O)Nc2nnc(-c3ccncc3)s2)ccc1Br | inactive | inactive
56 | Cc1cc2c(s1)c1cnn(Cc3ccc(Cl)c(F)c3)c(=O)c1n2C | inactive | inactive
57 | COc1cc(O)c(C(CC(=O)N2CCC(c3ccccc3)CC2)c2ccc(C)cc2)c(OC)c1 (centres undefined) | inactive | inactive
58 | Fc1cc(-c2nc(Nc3ccc(F)c(F)c3)c3ccccc3n2)ccn1 | inactive | inactive
59 | COc1ccc2cc3cc(C(=O)Nc4ccc(F)cc4)sc3nc2c1 | inactive | inactive
60 | Cc1cccc(C)c1-n1c(SCC(=O)Nc2ccc(F)cc2)nnc1-c1cccc([S+](=O)([O-])N2CCCC2)c1 | inactive | inactive
61 | Cc1ccc(OCCn2c(CCNC(=O)c3cccc(F)c3)nc3ccccc32)cc1 | inactive | inactive
62 | Cn1nnnc1Sc1ncnc2scc(-c3ccc4c(c3)OCO4)c12 | inactive | inactive
63 | Fc1ccc(-c2noc(CCCCSc3nnc(-c4cccc5ccccc45)o3)n2)cc1 | inactive | inactive

Row | Compound | Potency [1] | Potency [2]
64 | Cc1ccc(OCCn2c(CCNC(=O)Cc3ccccc3F)nc3ccccc32)cc1 | inactive | inactive
65 | COc1ccc(S(=O)(=O)Nc2ccc(C)c(C)c2)cc1 | inactive | inactive
66 | CC1(C)C=Cc2c(ccc3c2N=C2C(C)(C)[C@@H]4C[C@]56CCCN5C(=O)[C@@]4(C[C@]23O)NC6=O)O1 | inactive | inactive
67 | Cc1ccccc1-c1nc(NCc2cccs2)c2ccccc2n1 | inactive | inactive
68 | O=C(CSc1nc2ccccc2[nH]1)N1CCOCC1 | inactive | inactive
69 | C=C1C(=O)OC2C3=C(C)C(=O)CC3C(C)CC(O)C12 (centres undefined) | inactive | inactive
70 | Cc1c[nH]c2nccc(Oc3c(F)cc(Nc4cc(Cl)nc(N)n4)cc3F)c12 | inactive | inactive
71 | Cc1ccc(OCCn2c(CCNC(=O)c3ccccn3)nc3ccccc32)cc1 | inactive | inactive
72 | Cc1cc2c(s1)c1cnn(Cc3cc(C(F)(F)F)cc(Cl)c3F)c(=O)c1n2C | inactive | inactive
73 | O=C(COC(=O)CNC(=O)c1ccccc1)Nc1ccccc1Cl | inactive | inactive
74 | N#Cc1nc(Nc2cc(F)cc(F)c2)nc(Nc2cc(F)cc(F)c2)n1 | inactive | inactive
75 | CN(C)c1ccc(-c2cc(O)c3ncccc3c2)cc1 | inactive | inactive
76 | O=S(=O)(c1ccc(O)c2ncccc12)N1CCCCC1 | inactive | inactive
77 | O=S(=O)(NC1CCC(CNS(=O)(=O)c2c(F)cccc2F)CC1)c1ccc2c(c1)OCCO2 (centres undefined) | inactive | inactive
78 | COc1ccc([S+](=O)([O-])N2CCN([S+](=O)([O-])c3ccc4c(c3)OCCO4)CC2)c(OC)c1 | inactive | inactive
79 | Cc1nc(NCc2ccccc2)c2nc(-c3ccccc3)n(C(C)CN(C)C)c2n1 (centres undefined) | inactive | inactive
80 | c1nc(NCC2CCCO2)c2ccc(-c3ccc4c(c3)OCO4)cc2n1 (centres undefined) | inactive | inactive
81 | C[C@@H]1[C@H](O)[C@@H]2OC(=O)C3=C2[C@H](CCC3)[C@@]12C[C@@H](c1ccoc1)OC2=O | inactive | inactive
82 | C[C@@H]1CC[C@]2(C(=O)O[C@@H]3O[C@H](CO)[C@@H](O)[C@H](O)[C@H]3O)CC[C@]3(C)C(=CCC4[C@@]5(C)C[C@@H](O)[C@H](O)[C@](C)(C(=O)O)C5CC[C@]43C)[C@@H]2[C@]1(C)O (some centres undefined) | inactive | inactive
